This is a sample that favours compounds with a hit; in the whole collection about 6.3% have one here.
Spn DPM-DC inh: S. pneumoniae DPM-DC inhibition; purified DPM-DC, PK/LDH coupled NADH fluorescence; AID 556; calls only at 10 µM; actives 0.49% (n = 65,000);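 active = the 320 compounds with the highest percent inhibition in the single-dose primary screen, excluding strongly autofluorescent ones, cut at about 32% in these data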;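 also: kinetic rate of NADH fluorescence loss reporting ADP formed by the decarboxylase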
A340 absorber: compounds absorbing at 340 nm. AID 708. compound absorbance at 340 nm, fold over control. 65,000 tested, under 10 active. fold change at 10 µM;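 active = at 10 µM dose, initial 340 nm absorbance at least 2 fold that of control wells; inactive = change under 2 fold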;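 also: initial absorbance extrapolated from kinetic A340 decline of NADH oxidation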
MK inhibit: blocks S. pneumoniae mevalonate kinase; purified MK, PK/LDH-coupled NADH absorbance 340 nm; inhibition, % at 10 µM; actives 0.48% (n = 65,000);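 active = ranked among the strongest by inhibition in the single 10 µM screen, a fixed top-ranked set picked for dose follow-up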
PMK inhibit: inhibitors of Streptococcus pneumoniae phosphomevalonate kinase; purified PMK, PK/LDH-coupled NADH absorbance 340 nm; inhibition, % at 10 µM; actives 0.49% (n = 65,000); AID 539;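 active = top-ranked compounds by inhibition in the single 10 µM screen, taking a fixed number of the strongest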;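 also: 0% = full reaction with DMSO carrier and 100% = background rate without enzyme reaction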
Autofluor 339: intrinsic fluorescence of library compounds, ex339/em460 – biochemical, MLSMR library, data from DPM-DC assay, artefact control, profiling panel | compound autofluorescence, ex339/em460 nm, NADH buffer; active compounds read high; 1 = no-compound wells, NADH background | fluorescence fold increase at 10 µM | actives 5.5% (n = 65,000) | AID 709;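 active = at 10 µM, mean starting fluorescence two-fold or more over control wells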;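 also: signal is the first read of a kinetic run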
NADH coupling: inhibition of NAD/NADH coupling enzymes, library profiling. coupled PK/LDH NADH assays, four targets. IC50, µM (titrated, usually from 10 µM), for the others: at the top dose inhibition. actives 0.02% (n = 65,000);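 active = single-dose screening hits from any of four coupled enzyme assays that gave an IC50 when retested across doses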;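 also: the DPM-DC format reads NADH fluorescence rather than 340 nm absorbance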
The depositor's hits bear a star; i = inactive; ? = inconclusive; nt = not tested or not shown; + = active, no number.

SMILES	Spn DPM-DC inh	A340 absorber	MK inhibit	PMK inhibit	Autofluor 339	NADH coupling
COCCNC(=O)C(c1ccc(C)o1)N(C(=O)c1snc(C(N)=O)c1N)c1cc(C)cc(C)c1 (stereo not drawn)	i	1	10	14	2.1*	12%
COCC(C)NC(=O)c1ccccc1OC(C)=O (stereo not drawn)	i	1	10	4	2*	10%
Cc1n[nH]c(=S)n(/N=C/c2ccccn2)c1=O	i	1.1	11	43*	1.1	23%
CCOC(=O)N1CCC(NC(=O)Cn2nc(Cc3ccncc3)c3ccccc3c2=O)CC1	i	1	10	18	1.1	9%
CCOC(=O)C(NC(C)=O)C(OC(C)=O)c1cccc(N(CCO)CCO)c1 (stereo not drawn)	i	1	6	3	1.1	3%
O=C(NCCN1CCN(C(=O)c2cc3ccccc3oc2=O)CC1)c1cc2ccccc2oc1=O	i	1.1	3	17	1.3	7%
CCOC(=O)C(C(C)=O)c1c(Br)c(O)c(O)c2c(C(=O)c3ccc(C)cc3)coc12 (stereo not drawn)	i	1.1	0	1	1.1	0%
Cc1ccc(C2C3=C(CC(C)(C)CC3=O)Nc3[nH]c(=S)[nH]c(=O)c32)cc1 (stereo not drawn)	i	1.1	13	18	1.1	12%
COc1ccccc1NS(=O)(=O)c1cc(C(=O)NCCN2CCOCC2)ccc1Cl	i	1	0	16	1.1	5%
N#Cc1nc(-c2ccco2)oc1NCCc1ccccc1	i	1	16	15	2.1*	9%
Cc1cnn(C(=O)c2oc3ccccc3c2C)c1	i	1.1	3	10	1.1	5%
COCCCNC(=O)C1C2C=CC3(CN(Cc4ccc(C)cc4)C(=O)C13)O2 (stereo not drawn)	i	1	0	25*	0.85	12%
O=c1c2ccccc2nc2n1CCC2	i	1	86*	23	1.1	?
COc1ccccc1NC(=O)c1oc2ccccc2c1NC(=O)c1cc(OC)c(OC)c(OC)c1	nt	1	0	3	3.2*	1%
Cc1sc2ncnc(Sc3nnnn3-c3ccccc3)c2c1C	i	1	8	8	3.4*	12%
O=C(NCc1ccc2c(c1)OCO2)C1CCCN(S(=O)(=O)c2cccnc2)C1 (stereo not drawn)	i	1	4	7	1	2%
Cc1cc(N2C(=O)CCC2=O)n(-c2ccccc2)n1	i	1	8	5	1.1	7%
N#Cc1c(C(F)(F)F)cc(-c2ccco2)nc1SCc1ccncc1	+	1.1	8	7	2.6*	18%
COc1ccc(CC(=O)Nc2ccc(N3CCN(c4ccc(OC)cc4)CC3)c(C#N)c2)cc1	i	0.99	6	12	2.2*	12%
Cc1cc(-n2c(C)cc(C(=O)CSc3ccc4c(c3)OCCO4)c2C)no1	i	1	0	12	1.1	4%
CC(C)(C)CC(=O)Nc1nnc(-c2cccs2)s1	+	1.1	0	14	1.3	17%
COc1ccccc1-c1c(C#N)c(SCC(=O)N2CCCC2)nc(C)c1C(N)=O	i	1	11	0	1.1	7%
C=CCn1c(N)c(C(=O)OC(C)CC)c2nc3ccccc3nc21 (stereo not drawn)	nt	1.1	0	16	2.1*	8%
Cc1cccc2cc(CN(Cc3ccco3)S(=O)(=O)c3ccc4c(c3)OCCO4)c(=O)[nH]c12	+	1	5	5	1.4	17%
CSc1nnc2c3c4c(sc3nc(-n3nc(C)cc3C)n12)COC(C)(C)C4	i	1.1	3	0	3*	2%
SMILES	Spn DPM-DC inh	A340 absorber	MK inhibit	PMK inhibit	Autofluor 339	NADH coupling
O=C(CSc1nc(-c2cccs2)cc(C(F)(F)F)n1)NCc1ccco1	i	1.1	13	9	1.1	7%
COc1cc(C2C3=C(CC(C)(C)CC3=O)N(C)C(=O)N2C)cc(OC)c1OC (stereo not drawn)	i	1	11	6	1.1	6%
Cc1c(NC(=O)CCc2ccc(S(=O)(=O)N3CCOCC3)cc2)c(=O)n(-c2ccccc2)n1C	i	1	5	5	1	3%
Cc1c(C(=O)N2CCN(c3ccc(C(F)(F)F)cn3)CC2)oc2ccccc12	i	1	6	9	1.1	5%
O=C(CSc1n[nH]c(-c2ccc(S(=O)(=O)NC3CCCCC3)cc2)n1)N1CCCC1	i	1.1	10	14	3*	16%
COc1ccccc1NC(=O)COc1ccc(CO)cc1Cl	i	1	0	6	1.1	2%
Cc1ccc(-c2nc3cc(C)ccc3o2)cc1	i	1.1	1	0	0.87	4%
Cc1ccc(NC(=O)c2c(-c3c(F)cccc3Cl)noc2C)cc1F	i	1	2	0	1.1	1%
COc1ccc(-c2nc3c(n2O)CCCC3=O)cc1OC	nt	1.1	6	13	3.5*	10%
CN(C1CCCCC1)S(=O)(=O)c1ccccc1	i	1	6	5	1.1	5%
CCOc1cc(C(=O)NCCN2CCOCC2)cc(OCC)c1OCC	i	1	50*	3	1.1	18%
COc1ccccc1-c1cc(C(F)(F)F)nc(N2CCCC2)n1	i	1.1	6	0	1.4	2%
CCOC(=O)c1[nH]c2ccc(OCC)cc2c1NC(=O)CN1CCC2(CC1)OCCO2	nt	1.1	3	10	3.9*	7%
COc1cc(NC(=O)c2cccs2)c(C(=O)OCC(=O)NCc2ccco2)cc1OC	+	1.1	5	13	1.4	17%
CCCn1c(=NC(C)=O)c(C#N)cc2c(=O)n3cccc(C)c3nc21	nt	1	0	8	2.9*	2%
CCN1CCN(CCCNC(=O)c2cc3cc4ccc(OC)cc4nc3o2)CC1	nt	1.1	2	12	5.2*	7%
CCc1nnc(NC(=O)C(C)Sc2ccccc2)s1 (stereo not drawn)	i	0.99	9	4	1	4%
Cc1nnc(SCC(=O)N2CC(=O)Nc3ccccc32)n1-c1ccccc1	i	0.95	11	35*	1	6%
CCOC(=O)N1CCN(S(=O)(=O)c2ccc(C(=O)Nc3nc4ccc(F)cc4s3)cc2)CC1	nt	1.1	8	22	4.6*	15%
Cn1nnnc1Sc1ncnc2scc(-c3ccccc3)c12	i	0.98	7	14	1.1	7%
CC1(C)CC(=O)CC(C)(C)N1OC(=O)c1ccccn1	i	0.98	2	19	1	2%
CCN1CCN(c2oc(-c3ccc(OC)cc3)nc2C#N)CC1	nt	1.1	2	0	3.8*	1%
Nc1c(S(=O)(=O)c2cccs2)c2nc3ccccc3nc2n1Cc1ccc2c(c1)OCO2	+	1.1	2	6	2.7*	14%
COc1cccc(-c2ccc(-c3noc(-c4ccccc4F)n3)c(OC)n2)c1	nt	1.2	0	0	3.8*	0%
COc1ccc(-n2c(NC(=O)c3ccco3)c(C#N)c3nc4ccccc4nc32)cc1	+	1.1	9	14	3*	20%

High-throughput results deposited in PubChem BioAssay by SRMLSC.
